Reference: PubChem BioAssay (NCATS)
Inconclusive results are not listed. The source made the active and inactive calls. Unless noted, calls come from the whole dose curve; as a rule, active = well fitted curve in the direction sought with a large enough effect; inconclusive = small, poorly fitted or top-dose-only effect, or another doubt; inactive = no such curve, though single readings can be large; an effect the other way counts as inactive or inconclusive.

Key:
[1] = qHTS for Inhibitors of the Functional Ribonucleoprotein Complex (vRNP) of Lassa (LASV) Arenavirus: LASV Primary Screen - GLuc reporter signal (AID 1347082; calls by dose curve; tested in HEK293 reporter line; note: series mostly up to about 57 µM; nearly all actives have a fitted effect of over 60% in size)
[2] = P-glycoprotein substrates identified in KB-3-1 adenocarcinoma cell line, qHTS therapeutic library screen (AID 1346986);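 note: potency is the fitted concentration of half-maximal effect; potency is for cytotoxicity meaning loss of cell viability; nearly all actives have a fitted effect of over 60% in size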
How it was run: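 Cells seeded 500/well in DMEM/10% FCS; compounds pinned in dose-response; 72 h incubation; CellTiter-Glo added, 5 min, luminescence. KB-8-5-11 run ±tariquidar to test reversal of P-gp resistance.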

[3] = Primary qHTS for inhibitors of nuclear receptor binding SET domain protein 2 (NSD2) in an isogenic RCH-ACV NSD2 p.E1099K mutant (9B) (AID 1645876); note: potency is the fitted concentration of half-maximal effect; nearly all actives have a fitted effect of over 70% in size
[4] = Primary qHTS for inhibitors of nuclear receptor binding SET domain protein 2 (NSD2) in an RCH-ACV wild type WT cells (2C) (AID 1645877); note: potency is the fitted concentration of half-maximal effect; nearly all actives have a fitted effect of over 70% in size

Row | SMILES | Potency [1] | Potency [2] | Potency [3] | Potency [4]
1 | C=CC(C)(C)c1[nH]cnc1/C=C1\NC(=O)C(C(C)C)NC1=O (centres undefined) | inactive | – | – | –
2 | COCC1OC(=O)c2coc3c2C1(C)C1=C(C3=O)C2CCC(=O)C2(C)CC1OC(C)=O (centres undefined) | – | 20.6 µM (active) | 3.66 µM (active) | 1.3 µM (active)
